MazF activator = increases E. coli MazEF RNase cleavage of RNA; P0AE70; activation, % at 20 µM; FAM/BHQ RNA-DNA oligo cleavage fluorescence, 5 h; 350,000 tested, 0.32% active; AID 504720; in the data active means activation above about 50%
Target sequence (P0AE70 whole entry, looked up): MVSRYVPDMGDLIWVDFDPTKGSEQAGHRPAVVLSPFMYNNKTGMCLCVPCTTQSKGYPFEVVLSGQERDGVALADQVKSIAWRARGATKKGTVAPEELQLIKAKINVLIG
Autofluor counter = compound fluorescence in toxin protease inhibitor counterscreen; compound autofluorescence counterscreen, microsphere flow cytometry; active compounds read high; fluorescence intensity (concentration not given with the values); 360,000 tested, 3.1% active; in the data active means fluorescence intensity above about 16000; inconclusive means no clear call, values can overlap the other calls
BoNT A protease = blocks Botulinum neurotoxin A light chain protease. multiplex microsphere protease substrate cleavage, flow cytometry. inhibition, % at 10 µM. 360,000 tested, 0.17% active. AID 588499; further: plate controls were buffer without enzyme for full effect and enzyme alone for no effect
Anthrax LF inh2 = inhibitors of Bacillus anthracis lethal factor protease; P15917; multiplex microsphere protease cleavage assay, LF; inhibition, % at 10 µM; 360,000 tested, 0.12% active; further: plate controls were buffer without enzyme for full effect and enzyme alone for no effect
Vc quorum ag = inducers of Vibrio cholerae quorum light production without autoinducers; V. cholerae BH1578 lux reporter, luminescence, 6 h; activation, % at 18.7 µM; 350,000 tested, 0.16% active; AID 588436; in the data active means activation mostly above about 9.7%, no sharp cut-off; inconclusive means no clear call, values can overlap the other calls; inactive means mostly below about 3.7%
BoNT-F LC inh = blocks Botulinum neurotoxin F light chain protease | AID 588497 | inhibition, % at 10 µM | 360,000 tested, 0.22% active | Multiplex microsphere protease cleavage assay, flow cytometry; in the data active means inhibition above about 35%, passing the limit was not always enough; inconclusive means no clear call, values can overlap the other calls; further: plate controls were buffer without enzyme for full effect and enzyme alone for no effect
The depositor's hits bear a star; i = inactive; ? = inconclusive; · = no result given. A selection: hits, their analogues and other compounds. The true share with any hit is near 3.9%. Unless noted, no stated cut-off is given here; in the data, active means inhibition above about 30%; inconclusive means no clear call, values can overlap the other calls; inactive means below that.

SMILES | MazF activator | Autofluor counter | BoNT A protease | Anthrax LF inh2 | Vc quorum ag | BoNT-F LC inh
CS(=O)(=O)c1ccc(Nc2nc(C(N)c3ccccc3Cl)cs2)cc1 (stereo not given) | · | 4860 | -1 | 0 | i | -14
CCCNS(=O)(=O)c1ccc(OCC(=O)NCCC2=CCCCC2)cc1 | -7 | 25068* | -3 | -1 | 0 | -6
COc1ccc(C2C(=O)N(CCc3ccccc3)CC(=O)N2C2CCCCC2)cc1 (stereo not given) | -2 | 25113* | -3 | -4 | 0 | -6
Cc1c(C(=O)NCc2ccc3c(c2)OCO3)oc2ccccc12 | 4 | 20346* | 4 | -9 | 2 | 3
Cc1ccc(-n2nc(C)c3c2OC(N)=C(C#N)C3c2ccc(F)cc2)cc1 (stereo not given) | 1 | 22457* | 0 | 1 | 0 | -1
COc1ccc(CC2CCOC2=O)cc1 (stereo not given) | -1 | 20533* | 5 | -9 | 7 | 10
Cc1cc(C)c2c(c1)/C(=N\N=c1\sc3ccccc3n1C)C(=O)N2 | 35 | 4440 | 1 | 0 | 0 | -4
CN(NC(=O)Nc1ccc(Cl)cc1)c1c(Cl)c(Cl)nn1C | 2 | 2595 | 0 | 0 | i | -3
COc1cc(NC(=O)c2c(F)c(F)c(OC)c(F)c2F)ccc1NC(=O)c1cccs1 | 6 | 5051 | -4 | -3 | -1 | -8
O=C(CCCn1c(SCc2ccccc2F)nc2ccccc2c1=O)NCC1CCCO1 (stereo not given) | 9 | 4461 | -1 | -1 | 0 | -8
Cc1cc(C)n(-c2ccc(OCC(=O)O)nn2)n1 | 3 | 23964* | -2 | -1 | i | -3
O=C(Nc1ccccc1)N(CCCN1CCOCC1)Cc1ccccc1F | 6 | 2929 | 0 | 3 | · | -2
COC(=O)c1ccc(CSc2nc3ccc(Cl)cc3[nH]2)o1 | -1 | 3670 | 1 | 0 | 0 | -8
COc1ccc(CN(CCCN2CCOCC2)C(=O)Nc2ccccc2)cc1OC | -2 | 22584* | ? | -7 | i | -3
O=C(NN1C(=O)c2ccccc2NC1c1ccc([N+](=O)[O-])o1)c1ccc(Br)cc1 (stereo not given) | 64* | 4328 | 0 | -1 | i | 4
CCCc1c(C(=O)N/N=C/c2ccc3c(c2)OCO3)nnn1-c1nonc1N | -5 | 3948 | 0 | -2 | 0 | -12
Cn1c(SCc2ccccc2)nnc1-c1ccc2c(c1)OCO2 | -7 | 4792 | 0 | -2 | -1 | -11
Cc1ccc(N=Cc2nc(/C=C/c3cccc([N+](=O)[O-])c3)oc2O)cc1 | 21 | 22530* | ? | 9 | i | 5
Cc1ccc(C(O)Cn2nc(C)cc2C)cc1 (stereo not given) | 1 | 3894 | 0 | -3 | 1 | 7
COc1ccc(-c2ccnc3nc(-n4cccc4)nn23)cc1 | -52 | 20861* | -3 | -2 | -1 | -3
Cc1ccc(C=Nc2cc([N+](=O)[O-])ccc2C)s1 | 5 | 1981 | 0 | 0 | -1 | -3
CC(C)(C)NC(=O)COC(=O)c1ccc2c(c1)C(=O)N(Cc1ccco1)C2=O | 3 | 5295 | 2 | 1 | -1 | 0
O=C(CCN1C(=O)C2CC=C(Cl)CC2C1=O)NCc1ccccc1 (stereo not given) | 0 | 2723 | 1 | -3 | · | 9
O=C(CNC(=O)c1ccco1)NCC(=O)OCc1cccc(C(=O)Oc2ccccc2)c1 | -5 | 11097 | -1 | -3 | 3 | -10
CCOC(=O)[C@]12CCC=C1N(Cc1cccc3ccccc13)C(=O)[C@H](CC(=O)NCCCCc1ccccc1)C2 | · | 4712 | -2 | -6 | · | -14
SMILES | MazF activator | Autofluor counter | BoNT A protease | Anthrax LF inh2 | Vc quorum ag | BoNT-F LC inh
CC(=NNC(=S)SCc1ccccc1)c1ccccn1 | 1 | 3593 | 42* | 57* | i | 83*
COc1cc(C2NC(=S)NC(c3ccccc3)=C2C(C)=O)cc(Cl)c1OCC(=O)O (stereo not given) | 5 | 23312* | 0 | 1 | -1 | -1
COC(=O)c1cc(OC)c(OC)cc1NC(=O)CCN1C(=O)C2CCCCC2C1=O (stereo not given) | -2 | 3615 | 0 | -4 | -3 | -7
CC(=O)Nc1cc(-c2ccc(N(C)C)cc2)cn2c(-c3ccc(F)c(Cl)c3)cnc12 | · | 2973 | 0 | -6 | 4 | -2
Cc1nnc(SCC(=O)N2CCCc3ccccc32)[nH]c1=O | -1 | 16177* | 1 | -2 | -6 | 0
CC1(NC(=O)CC(c2ccccc2)(c2ccccc2)c2ccccc2)CCN(CCCc2ccccc2)C1=O (stereo not given) | -5 | 3762 | 0 | -4 | 0 | -3
O=C1CCC(=O)N1c1ccccc1 | 0 | 3679 | 4 | 4 | -1 | ?

Screens (PubChem BioAssay)
